# Results as given in PubChem BioAssay (EPA / NIEHS).
# Calls of active or inactive are those of the source. Rule for the calls: active = hit-call score of the fitted dose curve at least 0.9, where 1 is the maximum; inactive = score below 0.9.
# Experiment: ATG_ISRE_CIS: Attagene CIS-FACTORIAL HepG2 Assay for human Interferon Regulatory Factor 1 (IRF1) binding to an Interferon-Stimulated Response Element (ISRE) (AID 2282948)
# Conditions: HepG2 ISRE cis-reporter (Attagene), mRNA transcription readout; actives raise or lower the signal
# Procedure: ATG_CIS is a cell-based, multiplexed-readout assay that uses HepG2, a human liver cell line, with measurements taken at 24 hours after chemical dosing in a 24-well plate.ATG_ISRE_CIS is one of 52 assay component(s) measured or calculated from the ATG_CIS assay. It is designed to make measurements of mRNA induction, a form of inducible reporter, as detected with fluorescence intensity signals by Reverse transcription polymerase chain reaction (RT-PCR) and Capillary electrophoresis technology.Data from the assay component ATG_ISRE_CIS was analyzed into 1 assay endpoint. This assay endpoint, ATG_ISRE_CIS, was analyzed with bidirectional fitting relative to DMSO as the negative control and baseline of activity. Using a type of inducible reporter, measures of mRNA for gain or loss-of-signal activity can be used to understand the reporter gene at the transcription factor-level as they relate to the gene IRF1. Furthermore, this assay endpoint can be referred to as a primary readout, because this assay has produced multiple assay endpoints where this one serves a reporter gene function. To generalize the intended target to other relatable targets, this assay endpoint is annotated to the dna binding intended target family, where the subfamily is interferon regulatory factors.
# Human liver HepG2 cells are transiently transfected with multiple reporter transcription units (MRTUs) in 6-well plates using FuGene 6 reagent (Roche; 3 ml FuGene/1 mg DNA). The MRTU constructs are regulated by a cis-regulating element (promoter). […] A major difference between the CIS and TRANS system is that in CIS activities of endogenous TFs are measured, whereas the TRANS assay evaluates changes in activities of exogenous, chimeric NR-Gal4 proteins. […] At the end of 24 hour incubation, total RNA was isolated using TriZol reagent (Invitrogen). The isolated RNA is then reverse-transcribed using oligo(dT) primer and Mo-MLV reverse transcriptase (Invitrogen) with DNAse I (Ambion) treatment for 30 min. The one-tenth of the produced cDNA was amplified by PCR using Taq DNA polymerase (Invitrogen) and two reporter sequence-specific primers. The PCR products were fluorescently labeled by primer extension with 6-arboxyfluorescein (6-FAM) 5'-labeled reporter sequence-specific primer (2 min at 95 C, 20 s at 68 C and 10 min at 72 C) and these products were digested with 5U of HpaI (New England Biolabs) for 2h at 37 C. The fragments were purified using Qiaquick PCR columns (Qiagen), analyzed on an ABI 3130xL genetic analyzer (Applied Biosystems) with peak positions identified by using a set of X-rhodamine (ROX)-labeled MapMarker1000 molecular weight standards (BioVentures). The raw capillary electrophoresis data was processed using Attagraph software (Attagene).
SMILES,outcome,AC50
CC(C)=CC1C(C(=O)OCc2coc(Cc3ccccc3)c2)C1(C)C (stereo not given),inactive,–
N#Cc1c(Cl)cccc1Cl,inactive,–
CC1(C)CCC(=Cc2ccc(Cl)cc2)C1(O)Cn1cncn1 (stereo not given),inactive,–
COC(=O)c1c(C(F)F)nc(C(F)(F)F)c(C2=NCCS2)c1CC(C)C,inactive,–
C=C(C)CN(CC)c1c([N+](=O)[O-])cc(C(F)(F)F)cc1[N+](=O)[O-],inactive,–
COC(=O)NC(=S)Nc1ccccc1NC(=S)NC(=O)OC,inactive,–
CC1(C)C(C=C(Cl)Cl)C1C(=O)OC(C#N)c1cccc(Oc2ccccc2)c1 (stereo not given),inactive,–
CC(C)N1C(=O)c2ccccc2NS1(=O)=O,inactive,–
CCSC(=O)N1CCCCCC1,inactive,–
CC(C)C1(C)N=C(c2ncccc2C(=O)O)NC1=O (stereo not given),inactive,–
N#Cc1c[nH]cc1-c1cccc2c1OC(F)(F)O2,inactive,–
CNC(=O)N(C)c1nnc(C(C)(C)C)s1,inactive,–
CNC(=O)Oc1cccc2ccccc12,inactive,–
CSC(=O)c1c(C(F)F)nc(C(F)(F)F)c(C(=O)SC)c1CC(C)C,inactive,–
O=P(O)(O)CCCl,inactive,–
C=CCOC(=O)C(C)(C)OC(=O)c1cc(-n2c(=O)cc(C(F)(F)F)n(C)c2=O)ccc1Cl,inactive,–
CCCC(=NOCC)C1=C(O)CC(CC(C)SCC)CC1=O (stereo not given),inactive,–
COC(=O)N(C(=O)N1CO[C@@]2(C(=O)OC)Cc3cc(Cl)ccc3C2=N1)c1ccc(OC(F)(F)F)cc1,inactive,–
O=c1n(Cl)c(=O)n(Cl)c(=O)n1Cl,inactive,–
CC(C)N1C(=O)N(c2ccccc2)CSC1=NC(C)(C)C,inactive,–

SMILES,outcome,AC50
CCCCC(O)(Cn1cncn1)c1ccc(Cl)cc1Cl (stereo not given),inactive,–
CCOc1cc(C(C)(C)C)ccc1C1COC(c2c(F)cccc2F)=N1 (stereo not given),inactive,–
Nc1c(Cl)c(F)nc(OCC(=O)O)c1Cl,inactive,–
CCOP(=S)(OCC)Oc1nc(Cl)n(C(C)C)n1,inactive,–
CCOc1nc(F)cc2nc(S(=O)(=O)Nc3c(Cl)cccc3Cl)nn12,inactive,–
CC(C)NC(=O)N1CC(=O)N(c2cc(Cl)cc(Cl)c2)C1=O,inactive,–
CC(C)Nc1nc(Cl)nc(NC(C)C)n1,inactive,–
CCOc1nc(C(Cl)(Cl)Cl)ns1,inactive,–
COP(=S)(OC)SCn1nnc2ccccc2c1=O,inactive,–
CC(C)(C)C(=O)C(Oc1ccc(Cl)cc1)n1cncn1 (stereo not given),inactive,–
COC(=O)NS(=O)(=O)c1ccc(N)cc1,inactive,–
CO/N=C(/C1=NOCCO1)c1ccccc1Oc1ncnc(Oc2ccccc2Cl)c1F,–,4.82 µM (active)
Nc1cnn(-c2ccccc2)c(=O)c1Cl,inactive,–
Cc1nc(N(C)C)nc(OC(=O)N(C)C)c1C,inactive,–
Cc1c(COC(=O)[C@@H]2[C@H](/C=C(\Cl)C(F)(F)F)C2(C)C)cccc1-c1ccccc1,inactive,–
Clc1nc(Cl)nc(Nc2ccccc2Cl)n1,inactive,–
CCC(C)n1c(=O)[nH]c(C)c(Br)c1=O (stereo not given),inactive,–
CS(=O)(=O)c1ccc(C(=O)C2C(=O)CCCC2=O)c([N+](=O)[O-])c1,inactive,–
CC(C)Oc1cccc(NC(=O)c2ccccc2C(F)(F)F)c1,inactive,–
COCc1cnc(C2=NC(C)(C(C)C)C(=O)N2)c(C(=O)O)c1 (stereo not given),inactive,–
